Results filed as inconclusive are left out. A call without a number means that no potency is given here. A number with no mark means an inactive call. Calls of active or inactive are those of the source. Calls come from the whole dose curve; as a rule, active = well fitted curve in the direction sought with a large enough effect; inconclusive = small, poorly fitted or top-dose-only effect, or another doubt; inactive = no such curve, though single readings can be large; an effect the other way counts as inactive or inconclusive.
Columns and labels:
[1] = Primary qHTS for inhibitors of nuclear receptor binding SET domain protein 2 (NSD2) in an isogenic RCH-ACV NSD2 p.E1099K mutant (9B) (AID 1645876); note: nearly all actives have a fitted effect of over 70% in size; note: potency is the fitted concentration of half-maximal effect
Papain (Carica papaya) = Papain (Carica papaya) (UniProt P00784); assay: Primary qHTS assay for inhibitors of the protease papain (AID 1645873);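 note: papain turnover of Z-FR-AMC read as the AMC fluorescence gain over 10 min; series mostly up to about 50 µM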
Chain of Papain (Carica papaya) (P00784 whole entry, looked up, the tested form may be a part): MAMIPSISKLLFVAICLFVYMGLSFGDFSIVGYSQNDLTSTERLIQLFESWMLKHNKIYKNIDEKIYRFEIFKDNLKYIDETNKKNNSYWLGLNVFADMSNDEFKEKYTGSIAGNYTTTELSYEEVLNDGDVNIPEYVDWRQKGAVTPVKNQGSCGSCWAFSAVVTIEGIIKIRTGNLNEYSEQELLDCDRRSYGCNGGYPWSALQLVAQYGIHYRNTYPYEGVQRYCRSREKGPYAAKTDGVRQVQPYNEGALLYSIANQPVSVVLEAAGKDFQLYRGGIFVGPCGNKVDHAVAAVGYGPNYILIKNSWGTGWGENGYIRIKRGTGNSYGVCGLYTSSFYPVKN

[2] = Primary qHTS for inhibitors of nuclear receptor binding SET domain protein 2 (NSD2) in an RCH-ACV wild type WT cells (2C) (AID 1645877); note: nearly all actives have a fitted effect of over 70% in size; note: potency is the fitted concentration of half-maximal effect
[3] = target: N-terminal Xaa-Pro-Lys N-methyltransferase 1 (Homo sapiens) (UniProt Q9BV86); assay: Confirmatory qHTS for Inhibitors of N-terminal methyltransferase 1 (NTMT1): MTaseGlo Assay (AID 1645874); note: potency is the fitted concentration of half-maximal effect; nearly all actives have a fitted effect of over 65% in size
Chain of N-terminal Xaa-Pro-Lys N-methyltransferase 1 (Homo sapiens) (Q9BV86 whole entry, looked up): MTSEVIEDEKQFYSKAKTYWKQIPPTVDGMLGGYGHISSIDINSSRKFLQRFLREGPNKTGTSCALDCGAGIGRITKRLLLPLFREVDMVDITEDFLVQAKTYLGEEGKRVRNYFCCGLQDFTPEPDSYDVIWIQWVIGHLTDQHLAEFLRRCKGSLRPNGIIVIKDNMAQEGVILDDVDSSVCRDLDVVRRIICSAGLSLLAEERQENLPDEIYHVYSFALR
Procedure, shortened: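 MTase-Glo luminescence measured SAH formed by 125 nM NTMT1 from 100 uM SAM and 1 uM SPKRIA peptide over 30 min at room temperature, following 15 min compound preincubation. Percent inhibition against no-enzyme and DMSO controls gave 4-parameter Hill fits.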

## COC(=O)C12C(=O)C(C)(O)C(=O)C1(C)C(C)=CC1C34CCC(OC3=O)C(C)(CO)C4CCC12C (stereo not drawn)
[1]
  Potency: inactive

## COC(=O)C1(C)CCC(=O)C2(C)c3c(O)cc(C(C)C)cc3C(O)C(OC(C)=O)C12 (stereo not drawn)
[1]
  Potency: inactive

## CC12NC(Cc3ccccc31)c1ccccc12 (stereo not drawn)
Papain (Carica papaya)
  Potency: inactive

## COC(=O)C1(C)CCC(O)C2(C)c3cc(O)c(C(C)C)cc3C(O)C(OC(C)=O)C12 (stereo not drawn)
[1]
  Potency: inactive

## CC[C@H]1CN2CC[C@H]1C[C@H]2[C@H](O)c1ccnc2ccc(OC)cc12
[1]
  Potency: inactive

## C=CC(C)(C)c1[nH]c2cccc3c2c1C[C@@H]1[C@@H]3[C@@H](OC(C)=O)[C@H](C)CN1C
[1]
  Potency: inactive

## C/C=C(\C)C(=O)OC1CC2C(CC=C3CC(OC4CC(OC)C(OC5CC(OC)C(OC6OC(C)C(OC7OC(CO)C(O)C(O)C7O)C(OC)C6O)C(C)O5)C(C)O4)CCC32C)C2(O)CCC(C(C)=O)C12C (stereo not drawn)
[1]
  activity change, negative = viability loss: -7.24% [at 9.23 µM]

## COC1CC(OC2CCC3(C)C(CCC4C3CCC3(C)C(C5=CC(=O)OC5)C(OC(C)=O)CC43O)C2)OC(C)C1OC1OC(CO)C(O)C(O)C1O (stereo not drawn)
[1]
  Potency: 483 nM (active)
[2]
  Potency: 1.21 µM (active)

## O=C(O)c1ccnc2cc(C(OCCN3CCCCC3)c3ccccc3Cl)[nH]c12 (stereo not drawn)
[1]
  Potency: inactive

## CN[C@H]1[C@H](O)[C@H](O[C@@H]2[C@@H](O)[C@H](O[C@H]3O[C@H]([C@H](C)O)[C@@H](O)[C@H](O)[C@H]3N)[C@@H](N)C[C@H]2N)OC[C@@]1(C)O
[1]
  Potency: inactive

## COC1C(O)C(C)OC(OC2C(CO)O[C@@H](O[C@@H]3CC4CCC5C(CC[C@]6(C)[C@@H](C7=CC(=O)OC7)CC[C@]56O)[C@@]4(C)[C@H](O)C3)C(O)C2O)C1O (stereo partly drawn)
[1]
  Potency: 430 nM (active)

## C=C[C@H]1[C@H](O[C@@H]2O[C@H](CO)[C@@H](O)[C@H](O)[C@H]2O)OC=C2C(=O)OCC[C@H]21
[1]
  Potency: inactive

## COC1CC(OC2CCC3(C)C(=CCC4C3CCC3(C)C(C(C)OC5OC(COC6OC(CO)C(O)C(O)C6O)C(O)C(O)C5O)CCC43O)C2)OC(C)C1OC1OC(C)C(O)C(OC)C1O (stereo not drawn)
[1]
  outcome: inactive [at 9.23 µM]

## COC1CC(O[C@H]2CC[C@]3(C=O)C4CC[C@]5(C)[C@@H](C6=CC(=O)OC6)CC[C@]5(O)[C@@H]4CC[C@]3(O)C2)OC(C)C1O[C@@H]1O[C@H](CO)[C@@H](O)[C@H](O)[C@H]1O (stereo partly drawn)
[1]
  Potency: 54.1 nM (active)

## CC(C)(C)c1cc(C=C(C#N)C#N)cc(C(C)(C)C)c1O
Papain (Carica papaya)
  Potency: inactive
[3]
  Potency: 38.8 µM (active)

## NC(=O)CI
Papain (Carica papaya)
  Potency: inactive
[3]
  Potency: 12.3 µM (active)

## CC(C)=C1CC[C@]23CO[C@H](C2)[C@@](O)(C(=O)O)CCC13 (stereo partly drawn)
[1]
  Potency: inactive

## C1=C2CCCN[C@H]2[C@@H]2C[C@H]1[C@H]1CCCCN1C2
[1]
  Potency: inactive

## C/C=C(\C)C(=O)OC1CC2C(C)(C)OC(=O)CC(OC(C)=O)C2(C)C2CC(OC(=O)C(C)C)C3(C)C(c4ccoc4)CC4OC43C12C (stereo not drawn)
[1]
  Potency: inactive

## COC1CC(OC2CCC3(C=O)C(CCC4C3CCC3(C)C(C5=CC(=O)OC5)CCC43O)C2)OC(C)C1OC1OC(CO)C(O)C(O)C1O (stereo not drawn)
[1]
  Potency: 85.8 nM (active)

## C[C@H]1C(=O)O[C@H]2[C@H](O)[C@]34C5OC(=O)[C@]3(O[C@@H]3OC(=O)[C@H](O)C34[C@H](C(C)(C)C)[C@H]5O)C12O (stereo partly drawn)
[1]
  Potency: inactive

## COC1CC(O[C@H]2CC[C@@]3(C)C(=CCC4C3C(O)[C@@H](O)[C@]3(C)[C@@H](C(C)=O)CC[C@]43O)C2)OC(C)C1OC1CC(OC)C(OC2OC(C)C(O)C(O)C2O)C(C)O1 (stereo partly drawn)
[1]
  activity change, negative = viability loss: -2.91% [at 9.23 µM]

## N#C/C(=C/c1ccc(O)c(O)c1)C(N)=S
Papain (Carica papaya)
  Potency: inactive
[1]
  Potency: 8200 nM (active)
[2]
  Potency: 9.2 µM (active)

## C[C@@]12C[C@@H](c3ccoc3)OC(=O)C1CC[C@]1(C)[C@H]2[C@H]2C=C[C@]1(O)C(=O)O2 (stereo partly drawn)
[1]
  Potency: inactive

## C=C[C@H]1CN2CC[C@H]1C[C@@H]2[C@@H](O)c1ccnc2ccccc12
[1]
  Potency: inactive
[2]
  Potency: inactive

## CC(=O)OC1CC(O)C2(C)C(CC(OC(C)=O)C3(C)C2CCC2(C)C(c4ccoc4)C(=O)C4OC423)C1(C)C (stereo not drawn)
[1]
  Potency: inactive

## CCCN1CCO[C@H]2c3cc(O)ccc3OC[C@@H]21
[1]
  Potency: inactive

## COC1C(O)C(OC2CCC3(C=O)C(CCC4C3CCC3(C)C(C5=CC(=O)OC5)CCC43O)C2)OC(C)C1OC1OC(CO)C(O)C(O)C1O (stereo not drawn)
[1]
  Potency: 171 nM (active)
[2]
  Potency: 0.342 µM (active)

## CCN1CC2(COC)C3[C@@H](OC)C4C1C3(C1C[C@]3(O)[C@H](OC(=O)c5ccccc5)C1[C@]4(OC(C)=O)[C@@H](O)[C@@H]3OC)[C@H](OC)C[C@H]2O (stereo partly drawn)
[1]
  Potency: inactive
[2]
  Potency: inactive

## CC(=O)OC1CC(O)C(C)(C)C2CC(OC(C)=O)C3(C)C(CCC4(C)C(c5ccoc5)C(=O)C5OC543)C12C (stereo not drawn)
[1]
  Potency: inactive

## CC(CCc1ccc(O)cc1)O[C@@H]1O[C@H](CO[C@H]2OC[C@](O)(CO)[C@H]2O)[C@@H](O)[C@H](O)[C@H]1O (stereo partly drawn)
[1]
  Potency: inactive
[2]
  Potency: inactive

## CN1C(=O)N(c2ccc(C#N)c(C(F)(F)F)c2)C(=O)[C@]1(CO)c1ccccc1
[1]
  Potency: inactive
[2]
  Potency: inactive

## CC(=O)O[C@H]1C[C@@H](OC(C)=O)C(C)(C)C2C[C@@H](O)[C@]3(C)C(CC[C@@]4(C)[C@H](C5=CC(=O)OC5O)C[C@H]5O[C@]543)[C@]21C (stereo partly drawn)
[1]
  Potency: inactive
[2]
  Potency: inactive

## COc1c(C(C)C)cc2c(c1O)[C@@]1(C(=O)O)CCCC(C)(C)C1CC2 (stereo partly drawn)
[1]
  Potency: inactive
[2]
  Potency: inactive

## COC1=CC(=O)O[C@@H](/C=C/c2ccccc2)C1
[1]
  Potency: inactive
[2]
  Potency: inactive

Reference: PubChem BioAssay (NCATS)
